From PubChem BioAssay (Tox21) come the findings set out here.

Experiment [1] has as its target Estrogen receptor (Homo sapiens) (UniProt P03372). The experiment is described as follows: qHTS assay to identify small molecule antagonists of the estrogen receptor alpha (ER-alpha) signaling pathway using the BG1 cell line in the presence of 0.1 nM 17-beta-estradiol (AID 1259244). Note: nearly all actives have a fitted effect of over 50% in size. Note: potency is the fitted concentration of half-maximal effect. Summed up:
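Luminescence after ONE-Glo (30 min, room temperature) measured ERE-luciferase activity in VM7Luc4E2 cells treated 22 h with compound and 0.1 nM final 17beta-estradiol as stimulator.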
On the technique in general: qHTS replaces the single test concentration by a dilution series.

Experiment [2] in a line: qHTS assay to identify small molecule HDAC inhibitors (AID 1259364). For activity change, negative = inhibition: top concentration of the series differs between compounds. Note: potency is the fitted concentration of half-maximal effect.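 Note: wild-type HCT-116 cells with endogenous class I/II HDAC activity; nearly all actives have a fitted effect of over 45% in size.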 Summed up: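 HCT-116 (wild type), 1,500 cells/well, overnight; compound 2 hr 37C 5% CO2; HDAC-Glo I/II reagent 30 min RT; luminescence readout.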
Experiment [3] is described as follows: qHTS assay to identify small molecule HDAC inhibitors - cell viability counter screen (AID 1259365). Note: series mostly up to about 92 µM; nearly all actives have a fitted effect of over 50% in size. The method, boiled down: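 Luminescence from CellTiter-Glo, developed 30min at room temperature, reports viability of wild-type HCT-116 cells treated 2hr with compounds at 37 C and 5% CO2 after overnight plating.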
Experiment [4] in a line: qHTS assay to identify small molecule agonists of the sonic hedgehog signaling (Shh) pathway - cell viability counter screen (AID 1259366). Note: nearly all actives have a fitted effect of over 50% in size. Note: potency is the fitted concentration of half-maximal effect. The method, boiled down:
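Cytotoxicity counter screen run in the same wells as the Shh reporter assay. NIH/3T3 cells carrying a Gli1 response element–driven luciferase were treated with DMSO-dissolved compounds for 24hr, and live-cell protease activity was measured with CellTiter-Fluor.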

Experiment [5] is described as follows: qHTS assay to identify small molecule antagonists of the sonic hedgehog signaling (Shh) pathway - cell viability counter screen (AID 1259367). Note: nearly all actives have a fitted effect of over 55% in size. Note: potency is the fitted concentration of half-maximal effect. The method, boiled down: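 CellTiter-Fluor signal in conditioned medium-stimulated 3T3 Gli1-Luc cells, 23 hr compound exposure, 37C.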
Experiment [6] is described as follows: qHTS assay to identify small molecule agonists of the sonic hedgehog signaling (Shh) pathway (AID 1259368; calls by dose curve;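 note: NIH/3T3-derived 3T3Gli1-Luc cells carrying a stable Gli1-driven firefly luciferase reporter; series mostly up to about 92 µM; nearly all actives have a fitted effect of over 15% in size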). The method, boiled down:
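Read-out: firefly luciferase luminescence from a Gli1 response element reporter stably integrated in NIH/3T3-derived 3T3Gli1-Luc cells, measured 30 min at room temperature after reagent addition. Compound exposure lasted 24 hr at 37 C, 5% CO2.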

The nature of experiment [7]: qHTS assay to identify small molecule antagonists of the sonic hedgehog signaling (Shh) pathway (AID 1259369; calls by dose curve; note: nearly all actives have a fitted effect of over 45% in size; note: potency is the fitted concentration of half-maximal effect). The method, boiled down:
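Luminescence readout: firefly Luc under Gli1 response element in 3T3Gli1-Luc cells (NIH/3T3 clone). Antagonist mode, stimulation by conditioned medium; compound exposure 24hr at 37 C, 5% CO2.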

The target in experiment [8] is Estrogen receptor beta (Homo sapiens) (UniProt Q92731). The experiment is described as follows: qHTS assay to identify small molecule agonists of the estrogen receptor beta (ER-beta) signaling pathway (AID 1259377; active = well fitted activation curve with a large enough effect in the signal ratio in the repeat runs, not every such curve was filed as active; the % refers to the signal ratio). The method, boiled down: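 HEK293T ER-beta-UAS-bla; 2% charcoal-stripped FBS; cells pre-incubated 6 hr, compound 16 hr, 37C/5% CO2; LiveBLAzer B/G FRET substrate 2 h RT; fluorescence intensity read.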
Chain of Estrogen receptor beta (Homo sapiens) (Q92731 whole entry, looked up): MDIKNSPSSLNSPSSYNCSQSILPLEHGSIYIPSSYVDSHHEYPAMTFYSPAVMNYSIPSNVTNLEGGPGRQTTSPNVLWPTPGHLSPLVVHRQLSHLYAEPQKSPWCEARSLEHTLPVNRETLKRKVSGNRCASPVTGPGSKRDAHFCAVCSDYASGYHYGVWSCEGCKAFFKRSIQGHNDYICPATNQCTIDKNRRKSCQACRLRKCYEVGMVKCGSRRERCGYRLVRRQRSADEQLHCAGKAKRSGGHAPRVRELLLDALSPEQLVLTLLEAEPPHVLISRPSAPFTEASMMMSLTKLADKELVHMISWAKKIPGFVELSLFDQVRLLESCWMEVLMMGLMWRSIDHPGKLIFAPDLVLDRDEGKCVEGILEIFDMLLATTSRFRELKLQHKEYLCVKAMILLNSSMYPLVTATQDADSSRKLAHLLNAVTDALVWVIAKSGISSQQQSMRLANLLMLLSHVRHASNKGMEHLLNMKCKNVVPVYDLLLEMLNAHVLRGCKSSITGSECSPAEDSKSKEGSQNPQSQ

Experiment [9] can be described thus: qHTS assay to identify small molecule phospholipidosis (PLD) inducers (AID 1259344; active = well fitted curve in the direction sought with a large enough effect; an effect the other way counts as inactive or inconclusive). The method, boiled down:
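Accumulated phospholipid, stained red by LipidTOX during 24 h compound treatment of HepG2 cells at 37 C, is quantified from images as pit number and intensity, normalised per cell using Hoechst-stained nuclei.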

Structures are written as SMILES. Values joined by “and” are separate entries in the source; they are usually repeats but may differ in a detail not shown here. Equal values may be shown once. Inconclusive results are not listed. A structure can be active in one record and inactive in another. Active and inactive are the calls of the source. Unless noted, calls come from the whole dose curve; as a rule, active = well fitted curve in the direction sought with a large enough effect in the repeat runs; inconclusive = weak or mixed curves; inactive = no such curve, though single readings can be large; an effect the other way counts as inactive or inconclusive.
% is set by controls: 0 for no effect and ±100 for the full control effect.

Chain of Estrogen receptor (Homo sapiens) (P03372 whole entry, looked up): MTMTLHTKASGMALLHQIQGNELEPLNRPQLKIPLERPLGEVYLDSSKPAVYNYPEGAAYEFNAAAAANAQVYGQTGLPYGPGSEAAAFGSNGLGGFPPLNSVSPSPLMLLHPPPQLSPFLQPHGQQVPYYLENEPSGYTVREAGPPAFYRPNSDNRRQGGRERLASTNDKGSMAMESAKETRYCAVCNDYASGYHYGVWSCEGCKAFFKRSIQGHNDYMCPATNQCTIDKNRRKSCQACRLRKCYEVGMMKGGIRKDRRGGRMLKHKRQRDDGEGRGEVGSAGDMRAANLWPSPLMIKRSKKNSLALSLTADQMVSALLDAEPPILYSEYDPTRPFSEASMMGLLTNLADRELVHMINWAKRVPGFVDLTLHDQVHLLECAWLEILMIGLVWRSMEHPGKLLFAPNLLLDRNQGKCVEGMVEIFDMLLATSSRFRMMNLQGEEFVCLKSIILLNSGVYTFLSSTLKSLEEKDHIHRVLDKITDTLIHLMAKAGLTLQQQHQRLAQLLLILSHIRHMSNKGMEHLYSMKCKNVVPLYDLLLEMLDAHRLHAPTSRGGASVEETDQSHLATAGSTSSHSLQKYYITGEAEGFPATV

For `CCCCOCCOC(=O)c1ccccc1C(=O)OCCOCCCC`, the Potency was 47.5 µM (active) and inactive in experiment [1]; 53.3 µM (active) and inactive in experiment [5]; 26.7 µM (active) in experiment [7]. Moreover, the Potency entry in [2], in experiment [3], in [4] and in experiment [6] was “inactive” in each case. In addition, the outcome in [8] was inactive.

For `CCN(CC)c1ccc2c(C)cc(=O)oc2c1`, the Potency entry in [1], in experiment [2], in experiment [3] and in experiment [6] was “inactive” throughout. For the same molecule, in experiment [7], the Potency was 24.5 µM (active) and 54.5 µM (active).

For `CC(=O)N[C@@H](CS)C(=O)O`, the Potency result in experiment [1], in experiment [2], in [3], in experiment [4], in experiment [5] and in experiment [6] was “inactive” each time. Besides, the Potency entry in experiment [7] is “inactive”. For the same molecule, the molecule was called inactive in experiment [8].

Consider `O=C(O)c1cc(Cl)cc(Cl)c1`, for which the Potency result in [1], in experiment [2], in experiment [3], in experiment [4], in experiment [5] and in experiment [6] was “inactive” each time. Further, the Potency result in experiment [7] was “inactive”. In addition, in [8], the call was inactive.

Consider `CC(=O)OCC1=C(C(=O)O)N2C(=O)[C@@H](NC(=O)Cc3cccs3)[C@H]2SC1`, for which the Potency result in experiment [9], in [2], in experiment [3], in [4], in [5] and in experiment [6] was “inactive” throughout. For the same molecule, the Potency result in experiment [7] was “inactive”. Also, the molecule was classed as inactive in experiment [8].

Turning to `Cc1cc(C(C)(C)C)c(O)c(C(C)(C)C)c1`, the Potency result in experiment [9], in experiment [2], in [3], in experiment [4], in experiment [5] and in experiment [6] was “inactive” in each case. Moreover, the Potency entry in experiment [7] is “inactive”. In [8], the outcome was inactive.

As for `NC(=Nc1ccccc1)Nc1ccccc1`, the Potency in [1] is 10.9 µM (active); in experiment [2] it was 686 nM (active) and inactive; in [7] it was 2.43 µM (active). Further, the Potency entry in [3], in experiment [4], in experiment [5] and in [6] was “inactive” each time. Besides, the call in experiment [8] was inactive.

For the molecule `O=C(O[C@@H]1Cc2c(O)cc(O)cc2O[C@@H]1c1cc(O)c(O)c(O)c1)c1cc(O)c(O)c(O)c1`, the Potency result in [1], in [2], in [3] and in [6] was “inactive” each time. The Potency is 27.4 µM (active) and 26.3 µM (active) in experiment [4]; 23.4 µM (active) in [5]; 27.4 µM (active) in experiment [7]. Further, the molecule was classed as inactive in [8].

As for `CCn1c2ccccc2c2cc(N)ccc21`, the Potency result in experiment [1], in [3], in experiment [4], in experiment [5] and in experiment [6] was “inactive” in each case. Also, the Potency result in experiment [2] was “inactive and 27.3 µM (active)”; in experiment [7], 15.2 µM (active) and inactive. Also, the outcome in experiment [8] was inactive.

`C=C(C)C1CC=C(C)C(OC(C)=O)C1` (stereo not drawn): the Potency result in experiment [1], in experiment [2], in [3], in [4], in experiment [5] and in experiment [6] was “inactive” each time. In addition, the Potency entry in experiment [7] was “inactive”. Moreover, in experiment [8], the outcome was inactive.

`CCCCCCCCCCCCCCCCCl`: the activity change, negative = inhibition in experiment [1] was 26.4% [at 19 µM] (inactive); in experiment [2], 11.8% [at 19 µM] (inactive); in experiment [7] it was 30% [at 19 µM] (inactive). Further, the activity change, negative = cytotoxicity in experiment [3] was -13.9% [at 19 µM] (inactive). Besides, the viability change, negative = cytotoxic in experiment [4] was 0.0419% [at 19 µM] (inactive); in experiment [5], -3.23% [at 19 µM] (inactive). The activity change in experiment [6] is -1.24% [at 18.9 µM, stronger effect = higher value] (inactive). Besides, the activation in [8] is 1.06% [at 19 µM] (inactive).

As for `N[C@@H]1CONC1=O`, the Potency entry in experiment [2], in experiment [3], in [4], in [5], in experiment [6] and in [7] was “inactive” throughout. For the same molecule, the outcome in experiment [8] was inactive.

Consider `OCCOCCN1CCN(C(c2ccccc2)c2ccc(Cl)cc2)CC1` (stereo not drawn), for which the Potency result in [2], in experiment [3] and in [6] was “inactive” each time. Also, the Potency in experiment [4] was 26.9 µM (active); in experiment [5], 19.1 µM (active) and inactive; in experiment [7] it was 7.59 µM (active) and inactive.

As to `c1ccc2n[nH]nc2c1`, the Potency entry in experiment [2], in [3], in experiment [4], in experiment [5], in experiment [6] and in experiment [7] was “inactive” in each case. Besides, the call in experiment [8] was inactive.

For `CC(COc1ccccc1)N(CCCl)Cc1ccccc1` (stereo not drawn), the Potency result in experiment [2], in experiment [3], in experiment [4], in experiment [5] and in experiment [6] was “inactive” in each case. For the same molecule, in experiment [7], the Potency was 43.3 µM (active) and inactive.

Regarding `O=C(O)CCc1ccccc1`, the Potency entry in experiment [2], in experiment [3], in experiment [4], in experiment [5], in [6] and in [7] was “inactive” each time. Further, in experiment [8], the call was inactive.

Turning to `CCCCCCCCCCCC[N+](C)(C)C`, the Potency result in [2], in experiment [3] and in experiment [6] was “inactive” in each case. Also, the Potency is 43.1 µM (active) and 61.1 µM (active) and 54.5 µM (active) in [4]; 60.9 µM (active) and 61.1 µM (active) and 30.6 µM (active) in experiment [5]; 384 nM (active) and 24.3 nM (active) and 6.86 µM (active) in experiment [7].

In the case of `C/C=C/c1ccc(OCC)c(O)c1`, the Potency entry in experiment [3], in experiment [4], in [5], in experiment [6] and in [7] was “inactive” throughout. The outcome in experiment [8] was inactive.

Consider `C[N+]1([O-])CCOCC1`, for which the Potency result in experiment [2], in experiment [3], in [4], in experiment [5], in experiment [6] and in [7] was “inactive” throughout. For the same molecule, the outcome in experiment [8] was inactive.

As to `COc1ccc(CCN2CCC(Nc3nc4ccccc4n3Cc3ccc(F)cc3)CC2)cc1`, the Potency result in [2], in experiment [3] and in experiment [6] was “inactive” each time. Moreover, the Potency is 1.11 µM (active) and 3.76 µM (active) in experiment [4]; 1.4 µM (active) and 11.9 µM (active) in experiment [5]; 625 nM (active) and 3.35 µM (active) in [7].
